What follows are molecules tested on T1, NIM1. Settings: concentration: 1 μM, replicates: in singlicate; n = 1.
T1 construct: gene MGC42105
For O=C(Nc1cccc(-c2nn3ccccc3c2-c2ccnc(Nc3cccc(C(F)(F)F)c3)n2)c1)c1c(F)cccc1F [GSK292658], the “%Inh” value was 2%.
Cl.NC(=O)c1cccc(Nc2nccc(Nc3ccc(Oc4c(Cl)cccc4Cl)c(Cl)c3)n2)c1 [GW659009] was tested, and the “%Inh” value was 7%.
In the case of COc1ccc(CNC(=O)NC2CCN(c3ccnc(Nc4ccc(F)cc4)n3)CC2)cc1 [GSK1379788], the “%Inh” value is reported as 8%.
In the case of COc1ccc(Nc2nccc(NCCNC(=O)c3cc4ccccc4s3)n2)cc1 [GSK1379896], the “%Inh” value is reported as 4%.
For O=c1[nH]cc(-c2ccc(N3CCOCC3)cc2)c2sc(-c3cn[nH]c3)cc12 [GSK2276055], the “%Inh” value was 30%.

The molecules below were run on NLK. Settings: concentration: 1 μM, replicates: in singlicate; n = 1.
With Cl.c1ccc(-c2ccc3c(Nc4ccc5[nH]ccc5c4)ccnc3c2)nc1 [GW440138] the “%Inh” value was 36%.
O=C(Nc1ccccc1F)NC1CCN(c2ccnc(Nc3ccc(F)cc3)n2)CC1 [GSK1379800] was tested, and the “%Inh” value was 12%.
In the case of Cc1cccc(NC(=O)Nc2ccc(Oc3ncnc4ccn(C)c34)cc2)c1, the “%Inh” value is reported as 0%.
COc1cccc(C2=C(Nc3ccc(Cl)c(C(=O)O)c3)C(=O)NC2=O)c1 [SB-390769] was tested, and the “%Inh” value was 22%.
In the case of COc1cccc(-c2ccc3c(NC(=O)C4CC4)n[nH]c3n2)c1 [SB-710903], the “%Inh” value is reported as 49%.
In the case of CN1CCN(CCCNc2nccc(-c3c(-c4ccc(F)cc4)nn4cc(C(F)(F)F)ccc34)n2)CC1 [GW621581], the “%Inh” value is reported as 55%.
With COCCOCCOc1cc2ncc3c4ccc(C#N)cc4[nH]c3c2cc1OC the “%Inh” value was 19%.
In the case of O=C(Nc1cccc(-c2nn3ncccc3c2-c2ccnc(Nc3ccccc3)n2)c1)c1c(F)cccc1F [GSK198271], the “%Inh” value is reported as 95.1%.
With c1ccc(-c2n[nH]cc2Nc2ccnc3ccccc23)nc1 [GW694077] the “%Inh” value was 53%.
COC(=O)Nc1nc2ccc(Oc3ccc(NC(=O)Nc4cc(C(F)(F)F)ccc4F)cc3)cc2n1C.Cl [GW692089] was tested, and the “%Inh” value was 8%.
Cn1cc(-c2ccc3c(c2)CCN3C(=O)Cc2cccc(Cl)c2)c2c(N)ncnc21 [GSK2606590] was tested, and the “%Inh” value was 0%.
With CC(C)(C)c1ccc2nccc(Nc3cccc(O)c3)c2c1 [GW856795] the “%Inh” value was 0%.
COc1cc(Nc2nccc(N3CCC(NC(=O)Nc4cccc(C(C)=O)c4)C3)n2)cc(OC)c1OC (stereo not drawn) [GSK1379753] was tested, and the “%Inh” value was 21%.
In the case of O=C(Nc1n[nH]c2nc(-c3ccc(O)cc3)ccc12)C1CC1 [SB-710363], the “%Inh” value is reported as 92.1%.
For c1ccc(-c2cnc3nccnn23)cc1 [AH20685], the “%Inh” value was 0%.
In the case of CN(C)Cc1ccc(-c2ccc3c(Nc4ccc(Oc5ccccn5)cc4)ccnc3c2)o1 [GW567148], the “%Inh” value is reported as 0%.
With NCCCC(NC(=O)c1cc(Br)c(-c2ccnc3[nH]ccc23)s1)c1ccccc1.O=C(O)C(F)(F)F.O=C(O)C(F)(F)F (stereo not drawn) [GSK1287544] the “%Inh” value was 0%.
CCS(=O)(=O)c1ccc(OC)c(Nc2nccc(-c3c(-c4cccc(NC(=O)c5c(F)cccc5F)c4)nn4ncccc34)n2)c1 [GSK326180] was tested, and the “%Inh” value was 48%.
CCn1c(-c2nonc2N)nc2c(C#CC(C)(C)O)ncc(OCCCCN)c21.O=C(O)C(F)(F)F.O=C(O)C(F)(F)F [GSK507274] was tested, and the “%Inh” value was 0%.
In the case of Cl.Cl.NCC(NC(=O)c1cc(-c2ccccc2)c(-c2ccnc3[nH]ccc23)s1)c1ccccc1 (stereo not drawn) [GSK1321561], the “%Inh” value is reported as 55%.
For Clc1ccc(-c2nn3ncccc3c2-c2ccnc(Nc3ccc4c(c3)OCCO4)n2)cc1 [GW829116], the “%Inh” value was 61%.
With Cc1ccc(C)c(NC(=O)NC2CCN(c3ccnc(Nc4ccc(F)cc4)n3)C2)c1 (stereo not drawn) [GSK1379720] the “%Inh” value was 4%.
CN1CCN(Cc2cccc(-c3ccc4c(Nc5ccc(Oc6ccccc6)cc5)ccnc4c3)c2)CC1 [GW578342] was tested, and the “%Inh” value was 41%.
For O=C(O)C(F)(F)F.O=C(O)C(F)(F)F.O=c1[nH]ccc2nc(N[C@@H]3CCCNC3)nc(Nc3ccc(S(=O)(=O)N4CCOCC4)cc3)c12 [GSK2177277], the “%Inh” value was 0%.
With COc1cc(Nc2nccc(-c3c(-c4cccc(NC(=O)c5c(F)cccc5F)c4)nn4ncccc34)n2)cc(OC)c1OC [GSK327238] the “%Inh” value was 82%.
O=C(NC1CCN(c2ccnc(Nc3ccc(F)cc3)n2)C1)c1cc2ccccc2s1 (stereo not drawn) [GSK1379716] was tested, and the “%Inh” value was 31%.
For Cl.c1ccc(-c2ccc3c(Nc4ccc5[nH]ncc5c4)ccnc3c2)nc1 [GW440137], the “%Inh” value was 28%.
COc1cc(Nc2ncc3c(C)nc(-c4cc5ccccc5[nH]4)n3n2)cc(OC)c1OC [GW869516] was tested, and the “%Inh” value was 0%.
With CCCCc1nn2ncccc2c1-c1ccnc(Nc2ccc(N3CCN(C)CC3)cc2)n1 [GW684941] the “%Inh” value was 54%.
With C[C@@H](Oc1cc(-n2cnc3cc(-c4ccnc(NCCS(C)(=O)=O)c4)ccc32)sc1C(N)=O)c1ccccc1Cl [GSK907232] the “%Inh” value was 14%.
For O=C(Nc1cccc(-c2nn3ccccc3c2-c2ccnc(Nc3cccc(F)c3)n2)c1)c1c(F)ccc(F)c1Cl [GSK357952], the “%Inh” value was 46%.
For CCc1ccc(-c2ccc3c(c2)-c2c(cnn2C)S(=O)(=O)N3C)cc1, the “%Inh” value was 11%.
With O=C(Nc1cccc(-c2nn3ccccc3c2-c2ccnc(Nc3cccc(C(F)(F)F)c3)n2)c1)c1c(F)cccc1F [GSK292658] the “%Inh” value was 33%.
With Cl.NC(=O)c1cccc(Nc2nccc(Nc3ccc(Oc4c(Cl)cccc4Cl)c(Cl)c3)n2)c1 [GW659009] the “%Inh” value was 0%.
For COc1ccc(CNC(=O)NC2CCN(c3ccnc(Nc4ccc(F)cc4)n3)CC2)cc1 [GSK1379788], the “%Inh” value was 0%.
In the case of COc1ccc(Nc2nccc(NCCNC(=O)c3cc4ccccc4s3)n2)cc1 [GSK1379896], the “%Inh” value is reported as 49%.
In the case of O=c1[nH]cc(-c2ccc(N3CCOCC3)cc2)c2sc(-c3cn[nH]c3)cc12 [GSK2276055], the “%Inh” value is reported as 0%.
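Also: KINOMEscan kinase panel screen.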
